Assay results: ChEMBL document CHEMBL1961873, “Compounds: GSK PKIS; Assays: Nanosyn kinase panel” (2012)

Tests used:
[1] = molecular target: T1, Inhibitor of nuclear factor kappa-B kinase subunit epsilon (Homo sapiens) (UniProt Q14164); details: at 1 µM;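 further: reported values are averaged percent inhibition figures against human IKKε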
T1 sequence (whole entry): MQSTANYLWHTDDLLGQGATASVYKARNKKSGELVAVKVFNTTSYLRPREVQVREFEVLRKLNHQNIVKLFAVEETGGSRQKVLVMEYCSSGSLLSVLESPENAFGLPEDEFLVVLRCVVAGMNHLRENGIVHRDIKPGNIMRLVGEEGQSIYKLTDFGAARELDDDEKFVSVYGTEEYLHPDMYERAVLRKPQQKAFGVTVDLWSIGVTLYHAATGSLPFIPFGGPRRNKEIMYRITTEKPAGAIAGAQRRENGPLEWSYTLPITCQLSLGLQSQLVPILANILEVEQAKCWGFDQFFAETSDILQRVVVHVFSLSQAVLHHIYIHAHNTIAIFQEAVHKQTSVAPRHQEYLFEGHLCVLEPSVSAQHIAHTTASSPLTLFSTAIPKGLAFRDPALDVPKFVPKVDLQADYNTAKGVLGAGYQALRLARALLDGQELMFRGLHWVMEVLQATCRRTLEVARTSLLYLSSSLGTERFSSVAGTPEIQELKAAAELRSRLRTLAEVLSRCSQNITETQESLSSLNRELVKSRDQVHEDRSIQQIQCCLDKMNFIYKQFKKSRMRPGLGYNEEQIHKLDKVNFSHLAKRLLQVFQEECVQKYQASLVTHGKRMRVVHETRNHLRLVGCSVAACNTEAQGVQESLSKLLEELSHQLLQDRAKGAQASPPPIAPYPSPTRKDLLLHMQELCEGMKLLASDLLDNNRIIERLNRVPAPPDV

[2] = molecular target: T2, Serine/threonine-protein kinase Nek1 (Homo sapiens) (UniProt Q96PY6); details: at 0.1 µM
T2 sequence (whole entry): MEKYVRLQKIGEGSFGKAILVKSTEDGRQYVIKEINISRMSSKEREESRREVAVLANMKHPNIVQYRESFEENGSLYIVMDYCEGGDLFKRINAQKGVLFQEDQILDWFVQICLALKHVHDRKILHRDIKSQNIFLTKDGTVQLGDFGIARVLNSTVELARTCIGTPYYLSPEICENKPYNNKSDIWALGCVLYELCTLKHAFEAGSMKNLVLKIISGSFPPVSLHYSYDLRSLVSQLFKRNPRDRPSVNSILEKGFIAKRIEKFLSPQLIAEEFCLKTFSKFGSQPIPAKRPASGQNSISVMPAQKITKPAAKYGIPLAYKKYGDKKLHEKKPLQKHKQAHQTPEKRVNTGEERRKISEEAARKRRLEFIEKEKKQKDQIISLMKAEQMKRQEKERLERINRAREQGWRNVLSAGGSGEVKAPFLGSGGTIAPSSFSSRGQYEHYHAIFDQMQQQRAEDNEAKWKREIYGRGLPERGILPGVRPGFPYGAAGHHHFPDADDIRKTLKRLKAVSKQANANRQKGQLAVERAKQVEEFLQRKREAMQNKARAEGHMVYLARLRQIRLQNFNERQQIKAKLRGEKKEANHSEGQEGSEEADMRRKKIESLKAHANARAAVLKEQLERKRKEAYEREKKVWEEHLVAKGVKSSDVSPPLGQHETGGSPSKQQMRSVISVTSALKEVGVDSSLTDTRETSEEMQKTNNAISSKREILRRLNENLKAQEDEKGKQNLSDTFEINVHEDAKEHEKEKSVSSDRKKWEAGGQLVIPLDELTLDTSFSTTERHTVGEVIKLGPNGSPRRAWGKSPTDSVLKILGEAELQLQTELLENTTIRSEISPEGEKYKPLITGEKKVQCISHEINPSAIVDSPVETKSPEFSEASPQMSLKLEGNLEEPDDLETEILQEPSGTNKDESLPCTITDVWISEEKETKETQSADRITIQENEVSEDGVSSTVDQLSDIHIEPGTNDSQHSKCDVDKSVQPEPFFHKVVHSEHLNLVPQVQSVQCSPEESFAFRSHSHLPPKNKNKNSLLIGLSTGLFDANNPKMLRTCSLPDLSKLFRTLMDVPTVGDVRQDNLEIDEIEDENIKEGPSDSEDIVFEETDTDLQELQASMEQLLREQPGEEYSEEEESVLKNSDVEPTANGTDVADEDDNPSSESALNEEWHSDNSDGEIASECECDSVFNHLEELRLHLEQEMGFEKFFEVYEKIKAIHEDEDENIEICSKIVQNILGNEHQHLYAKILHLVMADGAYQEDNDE

[3] = molecular target: T2, Serine/threonine-protein kinase Nek1 (Homo sapiens); details: at 1 µM
[4] = molecular target: T3, Serine/threonine-protein kinase Nek2 (Homo sapiens) (UniProt P51955); details: at 0.1 µM
T3 sequence (whole entry): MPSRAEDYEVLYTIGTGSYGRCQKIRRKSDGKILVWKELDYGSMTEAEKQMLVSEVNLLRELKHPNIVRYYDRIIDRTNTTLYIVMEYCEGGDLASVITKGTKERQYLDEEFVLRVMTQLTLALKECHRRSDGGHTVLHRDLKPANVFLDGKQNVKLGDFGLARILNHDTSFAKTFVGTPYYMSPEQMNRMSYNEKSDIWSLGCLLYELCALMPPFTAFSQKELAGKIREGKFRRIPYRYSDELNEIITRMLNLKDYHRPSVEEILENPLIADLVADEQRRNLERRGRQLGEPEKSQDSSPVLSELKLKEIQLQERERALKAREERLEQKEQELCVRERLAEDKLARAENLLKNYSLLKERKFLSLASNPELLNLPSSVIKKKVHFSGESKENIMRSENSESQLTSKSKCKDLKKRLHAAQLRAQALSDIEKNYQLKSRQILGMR

[5] = molecular target: T3, Serine/threonine-protein kinase Nek2 (Homo sapiens); details: at 1 µM
[6] = molecular target: Serine/threonine-protein kinase Nek6 (Homo sapiens) (UniProt Q9HC98); details: at 0.1 µM
[7] = molecular target: Serine/threonine-protein kinase Nek6 (Homo sapiens) (UniProt Q9HC98); details: at 1 µM
[8] = molecular target: Serine/threonine-protein kinase Nek7 (Homo sapiens) (UniProt Q8TDX7); details: at 0.1 µM
[9] = molecular target: Serine/threonine-protein kinase Nek7 (Homo sapiens) (UniProt Q8TDX7); details: at 1 µM
[10] = molecular target: T4, Serine/threonine-protein kinase Nek9 (Homo sapiens) (UniProt Q8TD19); details: at 0.1 µM
T4 sequence (whole entry): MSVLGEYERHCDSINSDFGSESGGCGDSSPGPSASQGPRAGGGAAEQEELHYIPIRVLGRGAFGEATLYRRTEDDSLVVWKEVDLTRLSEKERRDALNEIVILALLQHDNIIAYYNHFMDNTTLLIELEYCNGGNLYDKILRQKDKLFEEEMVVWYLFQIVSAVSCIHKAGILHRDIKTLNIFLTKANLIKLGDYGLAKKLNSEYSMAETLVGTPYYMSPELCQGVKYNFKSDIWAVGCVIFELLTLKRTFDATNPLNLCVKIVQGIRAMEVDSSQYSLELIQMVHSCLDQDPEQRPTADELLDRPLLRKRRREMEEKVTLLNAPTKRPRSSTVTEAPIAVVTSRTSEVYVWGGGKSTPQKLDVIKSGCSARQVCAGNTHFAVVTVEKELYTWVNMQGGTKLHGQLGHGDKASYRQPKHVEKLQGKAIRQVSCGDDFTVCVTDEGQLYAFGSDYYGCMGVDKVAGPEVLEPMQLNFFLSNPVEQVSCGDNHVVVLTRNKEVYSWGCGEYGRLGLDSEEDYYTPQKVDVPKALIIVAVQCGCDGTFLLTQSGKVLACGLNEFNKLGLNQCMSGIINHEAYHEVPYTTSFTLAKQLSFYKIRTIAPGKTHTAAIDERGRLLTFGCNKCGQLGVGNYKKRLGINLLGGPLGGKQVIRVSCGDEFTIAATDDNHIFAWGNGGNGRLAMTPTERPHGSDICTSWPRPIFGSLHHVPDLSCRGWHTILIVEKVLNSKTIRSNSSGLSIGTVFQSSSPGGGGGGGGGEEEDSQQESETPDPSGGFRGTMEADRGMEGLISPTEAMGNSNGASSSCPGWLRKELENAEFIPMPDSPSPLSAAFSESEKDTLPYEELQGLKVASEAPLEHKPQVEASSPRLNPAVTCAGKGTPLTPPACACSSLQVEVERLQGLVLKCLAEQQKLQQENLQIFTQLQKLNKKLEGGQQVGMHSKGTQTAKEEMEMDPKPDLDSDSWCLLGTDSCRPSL

[11] = molecular target: T4, Serine/threonine-protein kinase Nek9 (Homo sapiens); details: at 1 µM
[12] = molecular target: Serine/threonine-protein kinase PLK1 (Homo sapiens) (UniProt P53350); details: at 0.1 µM
[13] = molecular target: Serine/threonine-protein kinase PLK1 (Homo sapiens) (UniProt P53350); details: at 1 µM
[14] = molecular target: T5, Dual specificity protein kinase TTK (Homo sapiens) (UniProt P33981); details: at 0.1 µM
T5 sequence (whole entry): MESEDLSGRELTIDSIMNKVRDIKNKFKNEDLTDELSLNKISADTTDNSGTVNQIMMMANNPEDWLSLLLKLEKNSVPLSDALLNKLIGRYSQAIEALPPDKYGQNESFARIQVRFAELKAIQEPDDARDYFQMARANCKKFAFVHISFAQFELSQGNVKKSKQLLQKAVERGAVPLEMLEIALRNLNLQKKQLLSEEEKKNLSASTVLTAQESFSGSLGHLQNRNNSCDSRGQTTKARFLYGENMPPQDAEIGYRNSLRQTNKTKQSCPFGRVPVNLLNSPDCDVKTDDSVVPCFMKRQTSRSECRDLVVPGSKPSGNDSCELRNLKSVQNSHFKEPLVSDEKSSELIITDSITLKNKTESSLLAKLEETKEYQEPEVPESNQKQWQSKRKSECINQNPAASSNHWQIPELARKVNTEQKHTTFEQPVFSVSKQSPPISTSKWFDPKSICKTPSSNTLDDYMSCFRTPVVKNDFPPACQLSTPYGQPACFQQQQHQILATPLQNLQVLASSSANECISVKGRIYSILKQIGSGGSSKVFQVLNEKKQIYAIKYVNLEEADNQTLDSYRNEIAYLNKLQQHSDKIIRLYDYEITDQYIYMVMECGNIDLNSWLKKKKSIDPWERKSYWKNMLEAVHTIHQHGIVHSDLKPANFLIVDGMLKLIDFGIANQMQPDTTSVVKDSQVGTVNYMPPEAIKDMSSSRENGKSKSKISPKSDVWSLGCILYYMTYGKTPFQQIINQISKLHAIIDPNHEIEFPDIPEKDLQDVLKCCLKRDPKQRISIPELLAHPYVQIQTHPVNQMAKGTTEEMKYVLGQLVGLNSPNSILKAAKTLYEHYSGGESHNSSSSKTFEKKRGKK

[15] = tested on: T6, Receptor-type tyrosine-protein kinase FLT3 (Homo sapiens), P36888 [D835Y]; details: at 1 µM
T6 sequence (whole entry): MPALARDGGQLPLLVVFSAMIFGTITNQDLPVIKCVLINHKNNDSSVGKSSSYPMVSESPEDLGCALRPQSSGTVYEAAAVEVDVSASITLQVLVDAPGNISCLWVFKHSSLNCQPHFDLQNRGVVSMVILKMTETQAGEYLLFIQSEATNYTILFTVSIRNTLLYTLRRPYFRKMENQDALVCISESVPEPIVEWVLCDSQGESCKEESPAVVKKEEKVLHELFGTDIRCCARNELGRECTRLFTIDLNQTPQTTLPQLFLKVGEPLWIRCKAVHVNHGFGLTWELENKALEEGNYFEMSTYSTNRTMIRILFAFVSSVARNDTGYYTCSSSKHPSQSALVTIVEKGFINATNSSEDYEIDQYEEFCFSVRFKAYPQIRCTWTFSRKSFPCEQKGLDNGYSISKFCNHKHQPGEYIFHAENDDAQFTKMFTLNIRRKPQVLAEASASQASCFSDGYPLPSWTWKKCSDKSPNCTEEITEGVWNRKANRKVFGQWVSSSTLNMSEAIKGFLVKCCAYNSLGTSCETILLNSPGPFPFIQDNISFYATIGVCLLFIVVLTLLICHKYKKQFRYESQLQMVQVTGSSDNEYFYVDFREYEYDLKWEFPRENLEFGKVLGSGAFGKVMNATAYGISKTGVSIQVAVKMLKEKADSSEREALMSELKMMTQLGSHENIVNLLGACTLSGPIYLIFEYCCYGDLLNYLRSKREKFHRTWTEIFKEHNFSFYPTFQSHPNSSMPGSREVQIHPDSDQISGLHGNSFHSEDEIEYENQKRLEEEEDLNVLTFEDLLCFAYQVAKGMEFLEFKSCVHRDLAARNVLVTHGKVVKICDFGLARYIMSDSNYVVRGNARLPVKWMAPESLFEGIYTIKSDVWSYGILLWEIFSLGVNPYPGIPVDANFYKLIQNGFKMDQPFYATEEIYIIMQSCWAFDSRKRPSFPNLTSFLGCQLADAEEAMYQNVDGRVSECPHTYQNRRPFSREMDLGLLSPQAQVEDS

[16] = molecular target: Vascular endothelial growth factor receptor 3 (Homo sapiens) (UniProt P35916); details: at 0.1 µM
[17] = molecular target: Vascular endothelial growth factor receptor 3 (Homo sapiens) (UniProt P35916); details: at 1 µM
[18] = molecular target: Macrophage colony-stimulating factor 1 receptor (Homo sapiens) (UniProt P07333); details: at 0.1 µM
[19] = molecular target: Macrophage colony-stimulating factor 1 receptor (Homo sapiens) (UniProt P07333); details: at 1 µM
[20] = molecular target: Tyrosine-protein kinase Fyn (Homo sapiens) (UniProt P06241); details: at 0.1 µM
Tyrosine-protein kinase Fyn (Homo sapiens), sequence (P06241 2-537 limits assumed): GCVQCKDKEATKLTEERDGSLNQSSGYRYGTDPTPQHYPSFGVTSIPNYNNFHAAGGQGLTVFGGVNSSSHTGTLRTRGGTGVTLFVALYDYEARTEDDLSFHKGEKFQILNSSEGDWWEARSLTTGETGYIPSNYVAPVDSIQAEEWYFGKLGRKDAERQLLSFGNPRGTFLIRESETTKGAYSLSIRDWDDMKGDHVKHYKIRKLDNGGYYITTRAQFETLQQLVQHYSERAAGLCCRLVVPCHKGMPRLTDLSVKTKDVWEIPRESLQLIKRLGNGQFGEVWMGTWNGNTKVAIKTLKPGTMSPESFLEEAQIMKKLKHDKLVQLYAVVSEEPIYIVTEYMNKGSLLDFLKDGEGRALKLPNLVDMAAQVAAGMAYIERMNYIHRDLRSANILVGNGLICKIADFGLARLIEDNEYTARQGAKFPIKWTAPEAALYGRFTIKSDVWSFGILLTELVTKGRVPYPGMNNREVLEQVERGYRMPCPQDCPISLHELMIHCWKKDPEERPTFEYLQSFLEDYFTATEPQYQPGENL

Vascular endothelial growth factor receptor 3 (Homo sapiens), sequence (P35916 whole entry): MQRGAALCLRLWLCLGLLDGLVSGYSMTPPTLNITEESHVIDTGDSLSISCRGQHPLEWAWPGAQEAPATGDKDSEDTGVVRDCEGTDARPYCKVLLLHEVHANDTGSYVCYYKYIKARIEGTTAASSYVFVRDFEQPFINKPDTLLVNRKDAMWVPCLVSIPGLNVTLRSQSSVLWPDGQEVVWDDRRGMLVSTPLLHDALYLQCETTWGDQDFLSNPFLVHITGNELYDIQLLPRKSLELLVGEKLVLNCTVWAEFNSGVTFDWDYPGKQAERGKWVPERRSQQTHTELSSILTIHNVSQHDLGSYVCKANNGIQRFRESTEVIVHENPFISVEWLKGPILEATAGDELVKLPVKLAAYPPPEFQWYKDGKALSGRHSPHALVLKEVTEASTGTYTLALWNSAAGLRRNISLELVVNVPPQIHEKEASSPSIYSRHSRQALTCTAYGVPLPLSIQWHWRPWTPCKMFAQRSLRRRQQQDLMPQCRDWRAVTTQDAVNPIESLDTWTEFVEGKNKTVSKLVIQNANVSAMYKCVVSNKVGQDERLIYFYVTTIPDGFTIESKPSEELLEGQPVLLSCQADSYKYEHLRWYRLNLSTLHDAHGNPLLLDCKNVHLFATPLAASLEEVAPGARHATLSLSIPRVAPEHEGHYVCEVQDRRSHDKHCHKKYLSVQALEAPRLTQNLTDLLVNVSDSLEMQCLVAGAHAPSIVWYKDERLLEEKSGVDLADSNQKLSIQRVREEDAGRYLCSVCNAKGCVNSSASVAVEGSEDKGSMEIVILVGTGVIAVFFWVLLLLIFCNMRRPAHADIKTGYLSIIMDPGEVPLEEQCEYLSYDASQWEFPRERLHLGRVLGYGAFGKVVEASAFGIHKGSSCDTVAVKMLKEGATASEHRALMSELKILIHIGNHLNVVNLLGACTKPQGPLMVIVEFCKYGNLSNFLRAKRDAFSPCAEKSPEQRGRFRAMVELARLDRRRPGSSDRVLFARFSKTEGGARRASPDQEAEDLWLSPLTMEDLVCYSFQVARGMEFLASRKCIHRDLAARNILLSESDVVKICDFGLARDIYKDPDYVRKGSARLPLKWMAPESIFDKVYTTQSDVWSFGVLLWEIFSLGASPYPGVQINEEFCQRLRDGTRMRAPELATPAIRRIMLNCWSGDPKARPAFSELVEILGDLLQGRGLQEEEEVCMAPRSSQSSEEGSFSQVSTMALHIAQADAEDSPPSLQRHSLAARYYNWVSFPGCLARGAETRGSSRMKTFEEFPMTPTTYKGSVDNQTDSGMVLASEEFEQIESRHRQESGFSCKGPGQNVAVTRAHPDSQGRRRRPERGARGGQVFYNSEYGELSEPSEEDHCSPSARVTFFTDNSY
Macrophage colony-stimulating factor 1 receptor (Homo sapiens), sequence (P07333 whole entry): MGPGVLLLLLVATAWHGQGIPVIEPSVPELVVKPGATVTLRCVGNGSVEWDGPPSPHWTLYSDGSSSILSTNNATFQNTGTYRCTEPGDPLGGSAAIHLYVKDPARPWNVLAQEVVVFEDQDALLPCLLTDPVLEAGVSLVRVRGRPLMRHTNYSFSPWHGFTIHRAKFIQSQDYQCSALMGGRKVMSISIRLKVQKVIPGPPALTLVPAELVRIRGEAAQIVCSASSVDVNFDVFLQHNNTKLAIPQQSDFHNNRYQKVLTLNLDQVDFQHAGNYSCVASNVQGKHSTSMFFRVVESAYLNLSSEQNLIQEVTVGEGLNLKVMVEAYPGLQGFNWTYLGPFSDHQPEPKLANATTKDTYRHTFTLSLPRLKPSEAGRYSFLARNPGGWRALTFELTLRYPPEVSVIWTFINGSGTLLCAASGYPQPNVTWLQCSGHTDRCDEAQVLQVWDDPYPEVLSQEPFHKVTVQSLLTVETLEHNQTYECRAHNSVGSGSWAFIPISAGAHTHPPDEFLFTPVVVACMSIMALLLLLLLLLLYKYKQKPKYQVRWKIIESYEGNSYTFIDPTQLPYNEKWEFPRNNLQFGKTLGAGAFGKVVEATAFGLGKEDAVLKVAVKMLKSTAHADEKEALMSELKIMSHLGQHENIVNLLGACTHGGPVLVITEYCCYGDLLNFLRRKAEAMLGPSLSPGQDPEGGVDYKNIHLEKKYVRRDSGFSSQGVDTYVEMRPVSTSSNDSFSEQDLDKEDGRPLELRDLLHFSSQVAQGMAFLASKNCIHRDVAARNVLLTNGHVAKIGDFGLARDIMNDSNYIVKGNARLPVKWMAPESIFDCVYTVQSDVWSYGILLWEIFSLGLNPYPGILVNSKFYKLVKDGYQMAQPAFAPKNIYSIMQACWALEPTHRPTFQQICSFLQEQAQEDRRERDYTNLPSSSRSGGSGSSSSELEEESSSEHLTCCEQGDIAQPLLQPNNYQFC
Serine/threonine-protein kinase Nek6 (Homo sapiens), sequence (Q9HC98 whole entry): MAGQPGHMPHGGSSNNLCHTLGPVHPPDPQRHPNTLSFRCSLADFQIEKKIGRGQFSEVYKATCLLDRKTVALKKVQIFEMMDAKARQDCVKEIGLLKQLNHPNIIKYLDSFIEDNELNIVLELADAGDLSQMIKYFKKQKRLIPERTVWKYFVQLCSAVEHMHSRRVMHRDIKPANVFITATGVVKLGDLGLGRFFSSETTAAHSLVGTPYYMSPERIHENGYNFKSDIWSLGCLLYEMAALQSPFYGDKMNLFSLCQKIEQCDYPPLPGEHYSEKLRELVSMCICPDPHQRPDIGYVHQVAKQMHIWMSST
Serine/threonine-protein kinase Nek7 (Homo sapiens), sequence (Q8TDX7 whole entry, looked up): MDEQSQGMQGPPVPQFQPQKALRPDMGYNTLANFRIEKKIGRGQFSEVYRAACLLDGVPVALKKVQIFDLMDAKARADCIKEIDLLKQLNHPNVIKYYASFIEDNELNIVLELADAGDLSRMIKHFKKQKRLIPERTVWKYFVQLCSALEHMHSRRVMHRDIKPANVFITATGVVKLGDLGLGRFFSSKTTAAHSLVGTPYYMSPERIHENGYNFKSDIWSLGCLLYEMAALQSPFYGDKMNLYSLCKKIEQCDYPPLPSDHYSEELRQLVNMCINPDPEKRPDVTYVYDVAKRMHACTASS
Serine/threonine-protein kinase PLK1 (Homo sapiens), sequence (P53350 whole entry): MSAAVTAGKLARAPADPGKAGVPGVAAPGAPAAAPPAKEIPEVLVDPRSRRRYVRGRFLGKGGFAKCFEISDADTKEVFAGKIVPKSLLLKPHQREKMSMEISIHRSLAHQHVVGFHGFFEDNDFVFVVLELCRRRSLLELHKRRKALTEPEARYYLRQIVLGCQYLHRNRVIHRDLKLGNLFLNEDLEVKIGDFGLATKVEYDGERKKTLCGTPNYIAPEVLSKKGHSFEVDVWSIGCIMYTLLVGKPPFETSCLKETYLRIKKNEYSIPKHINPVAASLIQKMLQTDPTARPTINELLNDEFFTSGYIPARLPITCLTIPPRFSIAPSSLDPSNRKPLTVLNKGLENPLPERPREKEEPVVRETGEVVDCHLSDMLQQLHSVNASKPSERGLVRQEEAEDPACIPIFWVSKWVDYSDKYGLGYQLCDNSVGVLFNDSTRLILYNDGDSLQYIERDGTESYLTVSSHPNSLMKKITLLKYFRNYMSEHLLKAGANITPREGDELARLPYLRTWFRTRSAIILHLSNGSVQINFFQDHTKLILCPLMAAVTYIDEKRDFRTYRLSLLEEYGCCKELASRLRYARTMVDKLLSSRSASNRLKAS

Row | Structure (SMILES) | inhibition [1] | inhibition [2] | inhibition [3] | inhibition [4] | inhibition [5] | inhibition [6] | inhibition [7] | inhibition [8] | inhibition [9] | inhibition [10] | inhibition [11] | inhibition [12] | inhibition [13] | inhibition [14] | inhibition [15] | inhibition [16] | inhibition [17] | inhibition [18] | inhibition [19] | inhibition [20]
1 | NC(=O)c1cc(-c2ccncc2)cc(-c2ccccc2)c1N | 14.9% | 3.64% | 3.27% | 6.42% | 6.13% | 2.63% | -0.35% | 4.53% | 3.98% | 9.48% | 3.74% | 4.45% | 5.13% | 8.7% | 2.51% | 2.14% | 6.17% | 22.8% | 64.8% | 6.39%
2 | COc1cc2ncn(-c3cc(OCc4cccs4)c(C(N)=O)s3)c2cc1OC | 7.71% | 3.32% | 7.88% | 4.6% | 15.3% | 3.67% | 6.02% | 1.64% | 2.38% | 5.68% | 28.4% | – | – | 4.76% | 1.62% | -6.1% | 34.7% | 1.28% | 11.7% | -2.3%
3 | COc1ccc2ncn(-c3cc(O[C@H](C)c4ccccc4Cl)c(C(N)=O)s3)c2c1 | 4.23% | 4.81% | 24.8% | 5.9% | 10.3% | 0.15% | 0.34% | 3.12% | 6.32% | 31.8% | 83.7% | – | – | 6.36% | 2.74% | -5.28% | 4.48% | 3.05% | 14.4% | -4.31%
